Data reported in PubChem BioAssay (NCI).
The panel holds about 79,000 compounds, 15% with a hit somewhere; the sample as a whole holds those more often. Activity calls are given as the source filed them. No stated cut-off is given here; in the data, active means growth inhibition above about 70%; inactive means the rest.

How the values were obtained:
[1] = NCI Yeast Anticancer Drug Screen. Data for the sgs1 strain (AID 173);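 further: 0% = growth of vehicle-only control cultures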; conditions: S. cerevisiae sgs1 mutant, active compounds read high
Method in brief: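 Read-out: yeast growth inhibition relative to vehicle controls, following compound exposure of a strain with a defined DNA repair/cell cycle alteration.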

[2] = NCI Yeast Anticancer Drug Screen. Data for the rad18 strain (AID 177); conditions: S. cerevisiae rad18 mutant growth inhibition, active compounds read high
Method in brief: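 Readout: growth inhibition vs vehicle controls. Cells: genetically altered yeast strain, DNA repair defect.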

[3] = NCI Yeast Anticancer Drug Screen. Data for the rad52 strain (AID 147);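 further: 0% = growth of vehicle-treated control cultures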; conditions: S. cerevisiae rad52 mutant growth inhibition, active compounds read high
Method in brief: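 Read-out: growth inhibition versus vehicle-treated controls. Cells were a DNA repair-deficient yeast strain treated with compounds.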

[4] = NCI Yeast Anticancer Drug Screen. Data for the wt1 strain (AID 149);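 further: 0% = growth of vehicle-treated wt1 cultures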; conditions: S. cerevisiae wt1 strain (SPY 50644) growth inhibition, active compounds read high
Method in brief: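 wt1 yeast, compound-treated; % growth inhibition vs vehicle control.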

[5] = NCI Yeast Anticancer Drug Screen. Data for the rad50EPP+ strain (AID 151);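 further: 0% = growth of vehicle-treated control cultures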; conditions: S. cerevisiae rad50 mutant strain, active compounds read high
Method in brief: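 Growth inhibition read against vehicle controls in rad50EPP+ yeast, a strain altered in DNA damage repair, after compound exposure.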

[6] = NCI Yeast Anticancer Drug Screen. Data for the rad50 strain (AID 155);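 further: 0% = growth of vehicle-only cultures of the same strain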; conditions: S. cerevisiae rad50 strain growth inhibition, active compounds read high
Method in brief: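 Genetically altered yeast (DNA repair pathway); compound treatment; growth inhibition vs vehicle ctrl.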

[7] = NCI Yeast Anticancer Drug Screen. Data for the mec2-1 strain (AID 157); conditions: S. cerevisiae mec2-1 strain, active compounds read high
Method in brief: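 Yeast mec2-1 mutant treated with compound. Readout: growth inhibition vs vehicle controls.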

[8] = NCI Yeast Anticancer Drug Screen. Data for the rad14 strain (AID 159);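 further: 0% = growth of vehicle-treated control cultures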; conditions: S. cerevisiae rad14 strain growth inhibition, active compounds read high
Method in brief: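 Test compounds were applied to a repair-deficient yeast strain. Its growth was then compared with that of cultures given vehicle alone, and inhibition was expressed relative to those controls.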

[9] = NCI Yeast Anticancer Drug Screen. Data for the sgs1 mgt1 strain (AID 161);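 further: 0% = growth of cultures given vehicle only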; conditions: S. cerevisiae sgs1 mgt1 strain, active compounds read high
Method in brief: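 Test agents were incubated with a DNA-repair-mutant yeast strain. Growth was then read and compared against vehicle-treated controls.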

[10] = NCI Yeast Anticancer Drug Screen. Data for the cln2 rad14 strain (AID 165);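 further: 0% = growth equal to vehicle treated cultures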; conditions: S. cerevisiae cln2 rad14 strain, active compounds read high
Method in brief: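 cln2 rad14 yeast strain; compound exposure; growth inhibition read vs vehicle controls.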

[11] = NCI Yeast Anticancer Drug Screen. Data for the bub3 strain (AID 167); conditions: S. cerevisiae bub3 mutant strain, active compounds read high
Method in brief: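 Yeast carrying a defined mutation is treated with each compound, and growth is compared with that of vehicle-exposed cells to give inhibition.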

[12] = NCI Yeast Anticancer Drug Screen. Data for the mlh1 strain (AID 171);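 further: 0% = growth of vehicle-treated control cultures of the same strain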; conditions: S. cerevisiae mlh1 strain growth inhibition, active compounds read high
Method in brief: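 Read-out: growth inhibition versus vehicle controls. Strain: engineered yeast with a defined DNA repair or cell cycle defect, compound-treated.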

[13] = NCI Yeast Anticancer Drug Screen. Data for the mlh1 rad18 strain (AID 175); conditions: S. cerevisiae mlh1 rad18 strain growth inhibition, active compounds read high
Method in brief: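 Yeast w/ defined DNA-repair lesions; compound exposure; growth vs vehicle controls → % inhibition.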

[14] = NCI Yeast Anticancer Drug Screen. Data for the CLN2oe strain (AID 163);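 further: 0% = growth of vehicle-only control cultures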; conditions: S. cerevisiae CLN2oe strain, active compounds read high
Method in brief: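 Read-out: yeast growth inhibition, expressed relative to vehicle-only controls. The strain bears an engineered cell-cycle alteration.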

[15] = NCI Yeast Anticancer Drug Screen. Data for the wt2 strain (AID 169);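 further: 0% = growth of vehicle-treated yeast cultures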; conditions: S. cerevisiae wt2 strain growth inhibition, active compounds read high
Method in brief: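 Read-out: growth inhibition versus vehicle-treated control cultures after compound exposure of the yeast strain.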

[16] = at 5.0 µM (retest, dose inferred, filed as 0.5)
[17] = at 50.0 µM (retest, dose inferred, filed as 5.0)

Measured: growth inhibition

O=C(N/N=C\c1c(Cl)cccc1Cl)N/N=C/c1c(Cl)cccc1Cl
inactive: [1]; at 33.0 µM 10% | [1]; at 100.0 µM 5% | [2]; at 1.2 µM -10% | [2]; at 3.7 µM 1% | [2]; at 11.0 µM -11% | [2]; at 33.0 µM -10% | [2]; at 100.0 µM -13%

O=C(NCCCCCN1CCC2(CCCCC2)CC1)C(C1CCCCC1)C1CCCCC1
inactive: [3]; at 1.2 µM 23% | [3]; at 3.7 µM 5% | [3]; at 11.0 µM 65% | [4]; at 1.2 µM -63% | [4]; at 3.7 µM -5% | [4]; at 11.0 µM 6% | [5]; at 1.2 µM -1% | [5]; at 3.7 µM 0% | [5]; at 11.0 µM 3% | [5]; at 33.0 µM 10% | [6]; at 1.2 µM -1% | [6]; at 3.7 µM 11% | [6]; [16] -7% | [6]; at 11.0 µM 46% | [7]; at 1.2 µM 22% | [7]; at 3.7 µM -5% | [7]; [16] -22% | [7]; at 11.0 µM 42% | [8]; at 1.2 µM 11% | [8]; at 3.7 µM 49% | [9]; [16] -15% | [11]; at 1.2 µM -2% | [11]; at 3.7 µM 2% | [11]; [16] -17% | [12]; at 1.2 µM 0% | [12]; at 3.7 µM 7% | [1]; at 1.2 µM 2% | [1]; at 3.7 µM 24% | [13]; [16] -3% | [2]; at 1.2 µM 8% | [2]; at 3.7 µM 11% | [2]; at 11.0 µM 69%
active: [3]; at 33.0 µM 100% | [3]; at 100.0 µM 97% | [4]; at 33.0 µM 85% | [4]; at 100.0 µM 98% | [5]; at 100.0 µM 99% | [6]; at 33.0 µM 97% | [6]; [17] 99% | [6]; at 50.0 µM 99.5% | [6]; at 100.0 µM 99% | [7]; at 33.0 µM 100% | [7]; [17] 98% | [7]; at 50.0 µM 99.3% | [7]; at 100.0 µM 98% | [8]; at 11.0 µM 98% | [8]; at 33.0 µM 99% | [8]; at 100.0 µM 99% | [9]; [17] 99% | [9]; at 50.0 µM 99.6% | [10]; [16] 70% | [10]; [17] 99% | [10]; at 50.0 µM 98.8% | [11]; at 11.0 µM 80% | [11]; at 33.0 µM 99% | [11]; [17] 100% | [11]; at 50.0 µM 99.2% | [11]; at 100.0 µM 99% | [12]; at 11.0 µM 76% | [12]; at 33.0 µM 99% | [12]; at 100.0 µM 94% | [1]; at 11.0 µM 86% | [1]; at 33.0 µM 99% | [1]; at 100.0 µM 98% | [13]; [17] 99% | [13]; at 50.0 µM 99.5% | [2]; at 33.0 µM 100% | [2]; at 100.0 µM 98%

O=C(O)c1ccccc1.[Ag]
active: [3]; at 1.2 µM 72% | [3]; at 3.7 µM 101% | [3]; at 11.0 µM 99% | [3]; at 33.0 µM 98% | [3]; at 100.0 µM 98% | [4]; at 1.2 µM 88% | [4]; at 3.7 µM 101% | [4]; at 11.0 µM 99% | [4]; at 33.0 µM 99% | [4]; at 100.0 µM 99% | [5]; at 1.2 µM 94% | [5]; at 3.7 µM 101% | [5]; at 11.0 µM 99% | [5]; at 33.0 µM 99% | [5]; at 100.0 µM 98% | [8]; at 1.2 µM 91% | [8]; at 3.7 µM 101% | [8]; at 11.0 µM 99% | [8]; at 33.0 µM 99% | [8]; at 100.0 µM 99% | [14]; at 3.7 µM 101% | [14]; at 11.0 µM 98% | [14]; at 33.0 µM 98% | [14]; at 100.0 µM 98% | [15]; at 1.2 µM 76% | [15]; at 3.7 µM 101% | [15]; at 11.0 µM 99% | [15]; at 33.0 µM 99% | [15]; at 100.0 µM 99% | [12]; at 1.2 µM 96% | [12]; at 3.7 µM 101% | [12]; at 11.0 µM 99% | [12]; at 33.0 µM 99% | [12]; at 100.0 µM 99% | [1]; at 1.2 µM 75% | [1]; at 3.7 µM 101% | [1]; at 11.0 µM 99% | [1]; at 33.0 µM 99% | [1]; at 100.0 µM 99% | [2]; at 1.2 µM 74% | [2]; at 3.7 µM 101% | [2]; at 11.0 µM 99% | [2]; at 33.0 µM 99% | [2]; at 100.0 µM 99%
inactive: [14]; at 1.2 µM 50%

C/C(=N\NC(=S)NC1CCCC1)c1ccccn1
active: [3]; at 3.7 µM 78% | [3]; at 11.0 µM 99% | [3]; at 33.0 µM 99% | [3]; at 100.0 µM 99% | [4]; at 3.7 µM 75% | [4]; at 11.0 µM 99% | [4]; at 33.0 µM 99% | [4]; at 100.0 µM 99% | [5]; at 11.0 µM 90% | [5]; at 33.0 µM 98% | [5]; at 100.0 µM 97% | [6]; at 3.7 µM 77% | [6]; at 11.0 µM 98% | [6]; at 33.0 µM 99% | [6]; [17] 99% | [6]; at 50.0 µM 79.2% | [6]; at 100.0 µM 98% | [7]; at 3.7 µM 77% | [7]; at 11.0 µM 99% | [7]; at 33.0 µM 99% | [7]; [17] 97% | [7]; at 50.0 µM 86% | [7]; at 100.0 µM 99% | [8]; at 3.7 µM 87% | [8]; at 11.0 µM 99% | [8]; at 33.0 µM 99% | [8]; at 100.0 µM 99% | [14]; at 3.7 µM 84% | [14]; at 11.0 µM 99% | [14]; at 33.0 µM 99% | [14]; at 100.0 µM 99% | [10]; [17] 100% | [10]; at 50.0 µM 90.3% | [11]; at 11.0 µM 99% | [11]; at 33.0 µM 99% | [11]; [17] 98% | [11]; at 50.0 µM 91% | [11]; at 100.0 µM 99% | [12]; at 3.7 µM 71% | [12]; at 11.0 µM 98% | [12]; at 33.0 µM 98% | [12]; at 100.0 µM 98% | [1]; at 3.7 µM 79% | [1]; at 11.0 µM 99% | [1]; at 33.0 µM 99% | [1]; at 100.0 µM 99% | [13]; [17] 98% | [13]; at 50.0 µM 91.5% | [2]; at 3.7 µM 79% | [2]; at 11.0 µM 98% | [2]; at 33.0 µM 99% | [2]; at 100.0 µM 95%
inactive: [3]; at 1.2 µM -5% | [4]; at 1.2 µM 3% | [5]; at 1.2 µM -6% | [5]; at 3.7 µM 14% | [6]; at 1.2 µM -5% | [6]; [16] 23% | [7]; at 1.2 µM 2% | [7]; [16] 33% | [8]; at 1.2 µM -9% | [14]; at 1.2 µM -6% | [10]; [16] 41% | [11]; at 1.2 µM -5% | [11]; at 3.7 µM 64% | [11]; [16] 9% | [12]; at 1.2 µM -3% | [1]; at 1.2 µM 0% | [13]; [16] 13% | [2]; at 1.2 µM -5%
